Data published in PubChem BioAssay (NCI).
The panel holds about 79,000 compounds, 15% with a hit somewhere; the sample as a whole holds those more often. Values without a mark were called inactive. Calls of active or inactive are those of the source. Cut-off read from the data, not from the text of the source: active = growth inhibition above about 70%; inactive = the rest.

Key:
[1] = NCI Yeast Anticancer Drug Screen. Data for the rad50 strain (AID 155);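 note: 0% = growth of vehicle-only cultures of the same strain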; conditions: S. cerevisiae rad50 strain growth inhibition; at 50.0 µM; hits give high values
In short: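 Compounds were tested on a yeast strain with an engineered DNA damage repair alteration; the reported value is growth inhibition normalised to vehicle treatment.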

[2] = NCI Yeast Anticancer Drug Screen. Data for the mec2-1 strain (AID 157); conditions: S. cerevisiae mec2-1 strain, at 50.0 µM, hits give high values
In short: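 Strain: mec2-1 (DNA repair/cell cycle alteration). Compound exposure, then growth measured; inhibition expressed relative to vehicle.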

[3] = NCI Yeast Anticancer Drug Screen. Data for the sgs1 mgt1 strain (AID 161);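 note: 0% = growth of cultures given vehicle only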; conditions: S. cerevisiae sgs1 mgt1 strain, at 50.0 µM, hits give high values
In short: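 Test agents were incubated with a DNA-repair-mutant yeast strain. Growth was then read and compared against vehicle-treated controls.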

[4] = NCI Yeast Anticancer Drug Screen. Data for the cln2 rad14 strain (AID 165);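 note: 0% = growth equal to vehicle treated cultures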; conditions: S. cerevisiae cln2 rad14 strain, at 50.0 µM, hits give high values
In short: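 Compounds are applied to the cln2 rad14 yeast strain, and growth is then compared with that of vehicle-treated cultures to give inhibition.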

[5] = NCI Yeast Anticancer Drug Screen. Data for the bub3 strain (AID 167); conditions: S. cerevisiae bub3 mutant strain, at 50.0 µM, hits give high values
In short: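 Growth of a checkpoint-deficient yeast mutant is measured after compound exposure. Values represent inhibition relative to vehicle.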

[6] = NCI Yeast Anticancer Drug Screen. Data for the mlh1 rad18 strain (AID 175); conditions: S. cerevisiae mlh1 rad18 strain growth inhibition; at 50.0 µM; hits give high values
In short: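 Read-out is yeast growth inhibition, calculated against vehicle-only controls. The compound was applied to a strain engineered with DNA damage repair alterations.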

With `O=C(O)COc1c(Cl)cc(Cl)cc1Cl` as the compound, how does the growth inhibition [1] read?
Its growth inhibition is -34.7%.

And the growth inhibition [2]?
Its growth inhibition is -37%.

And the growth inhibition [3]?
Its growth inhibition is -29.6%.

And the growth inhibition [4]?
Its growth inhibition is -15.4%.

And the growth inhibition [5]?
The growth inhibition was -39.9%.

What about the growth inhibition [6] of the same compound?
Its growth inhibition is -31.6%.

What does the source list for `Cc1cc(N=Cc2cccs2)cc(Cl)c1O`?
growth inhibition [1]: 21.7%; growth inhibition [2]: 14.4%; growth inhibition [3]: 5.05%; growth inhibition [4]: 12.2%; growth inhibition [5]: 41.8%; growth inhibition [6]: 24.8%

What does the source list for `O=c1c2ccccc2[nH]c2c(O)ccc(O)c12`?
growth inhibition [1]: 18.3%; growth inhibition [2]: -1.65%; growth inhibition [3]: 6.55%; growth inhibition [4]: 7.65%; growth inhibition [5]: -1.55%; growth inhibition [6]: 12.7%

What does the source list for `O=C1CCCc2[nH]c3ccc(Cl)cc3c21`?
growth inhibition [1]: -1.9%; growth inhibition [2]: 0.3%; growth inhibition [3]: -10.9%; growth inhibition [4]: -21.9%; growth inhibition [5]: -14.2%; growth inhibition [6]: 12.9%

Which growth inhibition [1] does the source give for `NC(=O)NC(=O)Cc1ccc(N)cc1` here?
The growth inhibition was 4.6%.

And the growth inhibition [2]?
Its growth inhibition is -9.1%.

And the growth inhibition [3]?
Its growth inhibition is 1.9%.

What about the growth inhibition [4] of the same compound?
The growth inhibition was 1.1%.

And the growth inhibition [5]?
The growth inhibition was 4%.

And the growth inhibition [6]?
Its growth inhibition is -4.9%.

With `CC(O)CN(Cc1ccccc1)CC(C)O` (stereo not drawn) as the compound, how does the growth inhibition [1] read?
The growth inhibition was 8.1%.

What about the growth inhibition [2] of the same compound?
Its growth inhibition is 28.9%.

And the growth inhibition [3]?
Its growth inhibition is -6.7%.

What about the growth inhibition [4] of the same compound?
The growth inhibition was -22.9%.

And the growth inhibition [5]?
The growth inhibition was -3.5%.

What about the growth inhibition [6] of the same compound?
Its growth inhibition is -14.9%.

Which results are given for `N/N=C1/C(=N/O)CCc2nonc21`?
growth inhibition [1]: 6.15%; growth inhibition [2]: 6.5%; growth inhibition [3]: 3.5%; growth inhibition [4]: -8.3%; growth inhibition [5]: -7.45%; growth inhibition [6]: -27.1%

Which results are given for `CC(=O)Nc1cc2c(cc1Cl)[nH]c(=O)c1ccccc12`?
growth inhibition [1]: 8.1%; growth inhibition [2]: -10.9%; growth inhibition [3]: -19.8%; growth inhibition [4]: -3.25%; growth inhibition [5]: 11.4%; growth inhibition [6]: 7.5%

Which results are given for `C=C1C(=O)[C@@]23CC[C@@H]4[C@@]5(C)CCC[C@@]4(OC5=O)C2(C)CC[C@]1(OC)C3` (stereo partly drawn)?
growth inhibition [1]: 87.2% (active); growth inhibition [2]: 92.5% (active); growth inhibition [3]: 88.3% (active); growth inhibition [4]: 88.5% (active); growth inhibition [5]: 88.4% (active); growth inhibition [6]: 90.7% (active)

With `[N-]=[N+]=NC(=O)c1cnn(-c2ccccc2)c1N` as the compound, how does the growth inhibition [1] read?
Its growth inhibition is 9.65%.

And the growth inhibition [2]?
The growth inhibition was 18.9%.

And the growth inhibition [3]?
Its growth inhibition is 9.4%.

And the growth inhibition [4]?
Its growth inhibition is -27.4%.

And the growth inhibition [5]?
Its growth inhibition is 14.6%.

What about the growth inhibition [6] of the same compound?
Its growth inhibition is 2.2%.

Which growth inhibition [1] does the source give for `Cc1cc(C)c(C2=[N+]([O-])ON3CCc4ccccc4C23)c(C)c1` (stereo not drawn) here?
Its growth inhibition is 1.5%.

What about the growth inhibition [2] of the same compound?
Its growth inhibition is -7.7%.

And the growth inhibition [3]?
The growth inhibition was -3.05%.

And the growth inhibition [4]?
The growth inhibition was 4.5%.

What about the growth inhibition [5] of the same compound?
Its growth inhibition is -5.3%.

And the growth inhibition [6]?
The growth inhibition was -3.2%.

With `NC(=O)C1=C(O)C(=O)NC1=O` as the compound, how does the growth inhibition [1] read?
Its growth inhibition is 1.6%.

And the growth inhibition [2]?
Its growth inhibition is 1.55%.

What about the growth inhibition [3] of the same compound?
Its growth inhibition is 8.9%.

What about the growth inhibition [4] of the same compound?
Its growth inhibition is -29.8%.

And the growth inhibition [5]?
Its growth inhibition is 7.05%.

What about the growth inhibition [6] of the same compound?
Its growth inhibition is -5.1%.

What does the source list for `COC(C)C(NC(=O)C1CCCN1C)C1OC(SCCOC(=O)c2ccccc2O)C(O)C(O)C1O` (stereo not drawn)?
growth inhibition [1]: 8.3%; growth inhibition [2]: 6.3%; growth inhibition [3]: -13.6%; growth inhibition [4]: 13.4%; growth inhibition [5]: 3.45%; growth inhibition [6]: 31.6%

With `CCOP(=O)(OCC)C(C)(CC)NC1=NC(C(F)(F)F)(C(F)(F)F)NC(=O)N1` (stereo not drawn) as the compound, how does the growth inhibition [1] read?
The growth inhibition was -2.2%.

And the growth inhibition [2]?
Its growth inhibition is -10.2%.

And the growth inhibition [3]?
Its growth inhibition is -3.3%.

And the growth inhibition [4]?
The growth inhibition was 1%.

And the growth inhibition [5]?
Its growth inhibition is -0.5%.

And the growth inhibition [6]?
The growth inhibition was -0.15%.

What does the source list for `CCN(CC)CCC(=O)O`?
growth inhibition [1]: -13.4%; growth inhibition [2]: -19.4%; growth inhibition [3]: -7%; growth inhibition [4]: 5.95%; growth inhibition [5]: -10.7%; growth inhibition [6]: -5.2%

For `CCCCCCCCCCCCCCCCCCOc1c(Cl)c(Cl)c(Cl)c(Cl)c1Cl`, which growth inhibition [1] is on record?
Its growth inhibition is 15.1%.

What about the growth inhibition [2] of the same compound?
Its growth inhibition is -1.55%.

And the growth inhibition [3]?
Its growth inhibition is -8.25%.

And the growth inhibition [4]?
Its growth inhibition is -25.9%.

And the growth inhibition [5]?
The growth inhibition was -7.4%.

And the growth inhibition [6]?
The growth inhibition was -8.1%.

What does the source list for `O=C(CCN1CCCCC1)c1cc(Cl)ccc1Cl`?
growth inhibition [1]: 88.4% (active); growth inhibition [2]: 68.4%; growth inhibition [3]: 93.1% (active); growth inhibition [4]: 62.5%; growth inhibition [5]: 91% (active); growth inhibition [6]: 80.2% (active)

What does the source list for `CC1(C)OC2C(COC(=O)c3ccc([N+](=O)[O-])cc3)OC(NC(=O)N(CCCl)N=O)C2O1` (stereo not drawn)?
growth inhibition [1]: -34.4%; growth inhibition [2]: -21.2%; growth inhibition [3]: -20.9%; growth inhibition [4]: -11.2%; growth inhibition [5]: -36.5%; growth inhibition [6]: 81.5% (active)
